This is a sample that favours compounds with a hit; in the whole collection about 11% have one here.
SW480 rerep – DNA re-replication induction in SW480 cells | hit rate 1.8% among 340,000 | SW480 DNA re-replication, Hoechst DNA content imaging, 48 h | Potency, µM (titrated, usually from 46.1 µM), for the others: at the highest dose re-replication activation, usual class: activators; further: potency means the concentration at half of the fitted maximal effect; % of control where 0% means no effect; nearly all actives have a fitted effect of over 55% in size
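Cells (250 per well) received 23 nL compound or DMSO by pin tool and were kept 48 hr at 37 C, 5% CO2. Nuclei were then stained with Hoechst for 40 min and scanned for DNA content.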
MCF10A rerep – induces DNA re-replication in MCF 10a normal breast cells; AID 624296; hit rate 2.9% among 350,000; MCF 10A DNA re-replication, Hoechst nuclear intensity, 48 h; Potency, µM (highest dose often 46.1 µM), without a hit: at the highest dose activity, positive = re-replication, actives largely listed as activators; further: potency means the concentration at half of the fitted maximal effect; % of control where 0% means no effect; nearly all actives have a fitted effect of over 50% in size
Gal4-VP16 FLuc – counter-screen for ROR gamma inhibitors: Gal4-VP16 reporter | Drosophila S2 Gal4-VP16 UAS-luciferase, luminescence, 20 h | AID 2546 | hit rate 3.5% among 310,000 | Potency, µM (series often up to 53.6 µM), for inactives: at the top dose activity, negative = inhibition, hits mostly inhibitors;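 further: Gal4-VP16 expression switched on by copper sulfate through the metallothionein promoter; potency means the concentration at half of the fitted maximal effect; on the % scale 0 is the no-effect control and ±100 the full control effect; nearly all actives have a fitted effect of over 50% in size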
RORg inh – blocks mouse ROR gamma transcriptional activity | hit rate 5.4% among 310,000 | Drosophila S2 Gal4-RORgamma UAS-luciferase reporter, 20 h | Potency, µM (highest dose often 53.6 µM), without a hit: at the highest dose activity change, negative = inhibition, hits mostly inhibitors | P51450; further: potency means the concentration at half of the fitted maximal effect; on the % scale 0 is the no-effect control and ±100 the full control effect; nearly all actives have a fitted effect of over 60% in size
Target sequence (P51450 whole entry, looked up, the tested form may be a part): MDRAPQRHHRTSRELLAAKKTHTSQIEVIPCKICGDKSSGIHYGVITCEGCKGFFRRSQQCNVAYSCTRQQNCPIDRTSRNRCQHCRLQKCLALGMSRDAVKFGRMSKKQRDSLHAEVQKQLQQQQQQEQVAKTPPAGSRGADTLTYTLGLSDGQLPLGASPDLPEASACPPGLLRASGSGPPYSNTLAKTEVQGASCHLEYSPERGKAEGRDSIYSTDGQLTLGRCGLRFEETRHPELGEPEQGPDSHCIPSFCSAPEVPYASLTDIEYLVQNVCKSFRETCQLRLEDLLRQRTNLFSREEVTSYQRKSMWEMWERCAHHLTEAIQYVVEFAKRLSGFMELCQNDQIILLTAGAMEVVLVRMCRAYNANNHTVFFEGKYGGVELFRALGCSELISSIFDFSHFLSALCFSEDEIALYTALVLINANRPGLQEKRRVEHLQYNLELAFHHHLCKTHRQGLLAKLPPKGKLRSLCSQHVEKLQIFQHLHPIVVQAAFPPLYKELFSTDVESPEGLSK
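Using a luciferase readout, inhibitors were identified by reduced reporter activity in Drosophila cells coexpressing a copper-inducible Gal4–ROR gamma fusion and UAS-driven Photinus luciferase, incubated 20 hr after 700 uM copper sulfate.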
IL1B secr inh – blocks inflammasome-driven IL-1 beta release. activity change, % at 57.5 µM. THP-1 LPS/ATP IL-1B secretion, AlphaLISA, 16 h; hits give low values. hit rate 4.7% among 360,000. AID 743279; in the data active means activity change below about -50%; inconclusive means mostly about -30% to -49%; further: on the % scale 0 is the no-effect control and ±100 the full control effect
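THP-1 cells pretreated 1 hr with compounds (up to 57.5 uM final), then stimulated with LPS (250 ng/mL final) plus ATP (1.25 mM final); secreted IL-1B measured by AlphaLISA after 16 hr, decreased signal indicating inhibition.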
An asterisk follows results filed as active; i = inactive; u = inconclusive; x = no result given; [ ] = another dose, or the depositor's remark. Unless noted, the call rests on the fitted dose curve; in most records, active means well fitted curve in the direction sought with a large enough effect; inconclusive means small, poorly fitted or top-dose-only effect, or another doubt; inactive means no such curve, though single readings can be large; an effect the other way counts as inactive or inconclusive.

SMILES | SW480 rerep | MCF10A rerep | Gal4-VP16 FLuc | RORg inh | IL1B secr inh
CCCc1cc(=O)oc2c3c(c4c(c12)OC(C)(C)C=C4)OC(C)C(C)C3O (stereo unspecified) | -3% | 10µM* | u | -17% | -71*
Cn1c(SCC(=O)Nc2ccccc2)nc2c([nH]c3ccccc32)c1=O | -12% | 18µM* | 13µM* | u | 25
Cc1sc2ncnc(N3CCC(C(=O)Nc4ccc(Br)cc4Br)CC3)c2c1C | 0% | 18% | x | x | 0
CN(C)CCCN(C(=O)c1ccc(S(=O)(=O)N2CCCCCC2)cc1)c1nc2ccc(F)cc2s1 | 65% | 6% | -17% | 0% | -105*
N#Cc1ccc(-c2ccc(F)cc2)nc1SCC(=O)Nc1sc2c(c1C#N)CCC2 | u | u | 10% | -22% | 56
COCCCN1C(=O)C(CC(=O)NC(c2ccccc2)c2ccccc2)CC(C(=O)N2CCCCCC2)=C1C (stereo unspecified) | x | x | x | x | -1
COc1ccc(-c2cc(C)nc(SCC(=O)c3cccc([N+](=O)[O-])c3)n2)cc1 | 1% | u | -7% | 1% | -15
O=C(Nc1ccccc1N1CCOCC1)c1ccc([N+](=O)[O-])o1 | u | 6% | -11% | 11% | -1
CCN(CC)CCCN(Cc1cc2cc(OC)ccc2[nH]c1=O)C(=O)Nc1ccc(F)cc1 | u | 2.9µM* | 1% | -21% | -51*
Cc1cccc(C)c1NC(=O)C(C1CC1)n1c(=O)c(-c2cc3ccccc3[nH]2)nc2ccccc21 (stereo unspecified) | x | x | x | x | -7
Cc1ccc(-c2c(C(=O)N/N=C/c3cccs3)nnn2-c2nonc2N)cc1 | -3% | u | 5.6µM* | 7.1µM* | -1
[O-][N+](=Cc1ccccc1)CC1(O)CCCCC1 | x | x | x | x | -12
CC(C)CNC(=O)COC(=O)c1c2c(nc3ccccc13)/C(=C\c1cccs1)CC2 | 6.5µM* | u | x | x | -5
N#CCSCC(=O)Nc1ccc(Cl)cc1 | -4% | -3% | -2% | 39% | 0
Cc1nc2ccccn2c1-c1csc(Nc2cccc(C(=O)O)c2)n1 | 2% | 6% | 4% | 0% | 30
CC(=O)Nc1ccc(CNc2nc(NC(C)C)nc3cc(-c4ccccc4)sc23)cc1 | x | x | x | x | -114*
Cc1ccccc1-c1cc(C(=O)N2CCCC2)c2ccccc2n1 | -4% | u | x | x | -7
c1cc2c(cc1CN1CCN(C3CCCCCC3)CC1)OCO2 | -10% | -7% | 2% | 0% | 2
CCOC(=O)c1sc(NC(=O)c2cccc(S(=O)(=O)N3c4ccccc4CC3C)c2)cc1C (stereo unspecified) | u | 8.2µM* | -4% | u | 80
O=C(CCN1C(=O)/C(=C/c2ccccc2F)SC1=S)N[C@@H](CO)Cc1ccccc1 | 22µM* | u | -14% | -35% | -99*
CCOc1ccccc1CN1CCNC(=O)C1CC(=O)N(C)Cc1nonc1C (stereo unspecified) | 0% | 3% | -10% | -1% | -57*
CCCC(C(=O)Nc1cc(S(=O)(=O)N2CCOCC2)ccc1OC)c1ccccc1 (stereo unspecified) | -11% | -26% | -17% | -3% | 6
COC(=O)[C@@H]1CC[C@H](C)[C@@H](c2ccc(C)cc2)N1C(=O)c1ccc(/C=N\O[C@@H](C)c2cn([C@H]3COC[C@H]3O)nn2)cc1 | x | x | 6%[10 µM] | -22%[10 µM] | x
CS(=O)(=O)NN1C(=O)c2ccccc2NC1c1ccccc1O (stereo unspecified) | -9% | -4% | 2% | 3% | 7
Clc1ccc(N2N=C(c3cccs3)CC2c2ccco2)cc1 (stereo unspecified) | u | 4.6µM* | 4% | 31% | 17
SMILES | SW480 rerep | MCF10A rerep | Gal4-VP16 FLuc | RORg inh | IL1B secr inh
CCC(=NCCc1c(C)[nH]c2ccc(C)cc12)C1=C(O)CC(c2ccccc2)CC1=O (stereo unspecified) | 2.6µM* | u | -10% | 16% | 2
COc1ccc(OCC(=O)Nc2ccc(N3CCN(C(=O)c4ccccc4)CC3)c(Cl)c2)cc1 | -7% | u | u | -38% | i
O=C(N/N=C/c1c[nH]c2ccccc12)C1COc2ccccc2O1 (stereo unspecified) | u | 21µM* | -20% | -37% | 24
Cc1ccc2nc3c(c(Nc4cccc(O)c4)c2c1)CCC3 | -5% | u | 3% | 36% | 118
CCCn1c(-c2ccc(F)cc2)nc2c(NCCN3CCCC3)nc(C)nc21 | x | x | 3% | -12% | x
C=C1CC[C@@H]2O[C@@]2(C)CC[C@H]2[C@H]1CC2(C)C | x | x | -2% | 12% | x
Cc1ccc(NC(=O)COc2ccc(/C=N/NC(=O)CSCc3ccccc3)cc2)cc1 | -4% | 14% | -1% | u | 33
CCC/C(=N\NC(=O)c1ccco1)c1ccc(Cl)s1 | 1% | -36% | 18µM* | 11µM* | u
O=C(O)c1ccc(N[C@@H]2OC[C@@H](O)[C@@H](O)[C@@H]2O)cc1 | -1% | 2% | -2% | -10% | x
Cc1onc(C(=O)N2CCN(C(c3ccccc3)c3ccccc3)CC2)c1[N+](=O)[O-] | 4.1µM* | 4% | 21% | -30% | -99*
O=C(NCCc1ccc(F)cc1)c1coc(=O)c(Br)c1 | 18% | 4.1µM* | 6% | -24% | -91*
COc1cc(/C=C(\C#N)c2nc3ccccc3[nH]2)cc(Br)c1OCc1ccccc1 | 18µM* | 18µM* | u | u | -18
COc1cccc(-c2c(C(=O)N/N=C/c3ccc(C)s3)nnn2-c2nonc2N)c1 | 1% | -11% | 5.6µM* | 2.5µM* | -16
CCOC(=O)C1=C(N)Oc2cc(O)ccc2C1c1ccc([N+](=O)[O-])cc1 (stereo unspecified) | 10% | u | u | 9% | -70*
O=C(O)Cn1cc(C(=S)N2CCOCC2)c2ccccc21 | -3% | 1% | 0% | -15% | 2
O=C(O)c1ccccc1/C=N/Nc1nc(N2CCCCC2)nc(N2CCCCC2)n1 | x | x | -1% | -25% | x
O=C(NN=C1CCCCCC1)c1cc2ccccc2cc1O | -1% | -3% | u | u | 8
O=C1NN(c2ccc(F)cc2)C(=O)/C1=C\C=C\c1ccco1 | u | u | u | 1.1µM* | 4
O=C(NCCCn1ccnc1)c1cn(-c2ccccc2)nc1-c1ccc(F)cc1 | 4% | 4% | 4% | 23% | u
COC(=O)[C@@H](NC(=O)O[C@@H]1C(=O)c2cc(OC)ccc2O[C@H]1c1ccc(OC)c(Br)c1)C(C)C | x | x | 1% | 14% | x
CCOc1ccccc1OCCC(=O)OCC(=O)Nc1c(C)cc(C)cc1C | -5% | 5% | x | x | -1
CN1CCC(N(C)S(=O)(=O)c2ccc(NC(=O)c3ccc(S(=O)(=O)N(C)C)cc3)cc2)CC1 | 0% | 3% | x | x | -11
COCCOC(=O)c1[nH]c2c(c1C)C(=O)CC(c1ccccc1)C2 (stereo unspecified) | 7.3µM* | 5.8µM* | 1% | u | 36

Screens from PubChem BioAssay.
